# In the library only some 7.3% were active in any assay of this set; here they are far more common.
# Vaccinia mCherry: inhibitors of vaccinia virus infection (mCherry reporter signal); Vaccinia virus mCherry reporter infection, fluorescence; Potency, µM (series often up to 36.5 µM), for the others: at the top dose activity change, negative = inhibition, usual class: inhibitors; actives 0.63% (n = 310,000); calls by dose curve; tested in A549 cells; note: potency is the fitted concentration of half-maximal effect; nearly all actives have a fitted effect of over 35% in size
# FMDV antiviral: antivirals against foot and mouth disease virus | FMDV antiviral cell-based qHTS | actives 1.2% (n = 410,000) | Potency, µM (titrated, usually from 57.9 µM), for the others: at the highest dose activity change, negative = inhibition, most hits filed as inhibitors; calls by dose curve; tested in HEK293T cells; note: read-out not given here; potency is the fitted concentration of half-maximal effect; nearly all actives have a fitted effect of over 45% in size
# HCMV inh: human cytomegalovirus inhibition. HFF cells, HCMV-luciferase reporter, 72 h; stronger effect = lower value. activity change, negative = inhibition, % at 57.5 µM. actives 4.5% (n = 410,000). AID 1259415; in the data active = activity change below about -60%; inconclusive = no clear call, values can overlap the other calls; inactive = above about -39%
#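 Two compound doses tested in HFFs infected with HCMV-luciferase, MOI 1 PFU/cell, 72 h at 37C. Lysate luminescence read with OneGlo; data normalized against buffer-only and 10uM Salinomycin inhibitor controls.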
# Vaccinia Venus: vaccinia inhibition (Venus reporter) | Vaccinia virus Venus reporter expression, fluorescence | Potency, µM (doses to about 36.5 µM), for inactives: at the highest dose activity change, negative = inhibition, most hits filed as inhibitors | actives 0.46% (n = 330,000) | AID 720580; calls by dose curve; tested in A549 cells; note: potency is the fitted concentration of half-maximal effect; nearly all actives have a fitted effect of over 30% in size
# HCV inhibitor: blocks hepatitis C virus | Potency, µM (series often up to 41.8 µM), for inactives: top-dose activity change, negative = inhibition, most hits filed as inhibitors | actives 3.4% (n = 340,000) | Huh7.5.1 HCVcc-Cre infection, luciferase reporter, 44 h; active = well fitted inhibition curve with a large enough effect; inconclusive = small, poorly fitted or top-dose-only effect, or another doubt; inactive = no such curve, though single readings can be large or run the other way; note: potency is the fitted concentration of half-maximal effect
#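 1,000 cells/well; 4 h culture; + compound; + HCVcc-Cre (~0.5 moi); 44 h; luciferase substrate, RT 15 min; read 15 sec.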
# * marks the source's active call; other numbers are inactive results; i = inactive; ? = inconclusive; / = no result given; [ ] = remark or other dose. % is set by controls: 0 for no effect and ±100 for the full control effect.
SMILES,Vaccinia mCherry,FMDV antiviral,HCMV inh,Vaccinia Venus,HCV inhibitor
CCOc1ccc2nc(NC(=O)c3nc(SCc4ccccc4F)ncc3Cl)sc2c1,12%,-26%,15,5%,/
COc1cc(/C=C/c2cc[n+](C)c3ccccc23)cc(OC)c1OC,35%,/,/,14%,/
CCOc1ccc(-n2c(CC)nc3ccccc3c2=O)cc1,i,-22%,-87*,-16%,1%
Cc1cccc(C)c1NC(=O)C(c1ccncc1)N1CCN(CCN(C)C)CC1 (stereo unspecified),-5%,-3%,-22,2%,/
CCOc1ccc(-n2c(=O)c3ccccc3c3ccccc3c2=O)cc1,?,?,56,-11%,2%
COc1cc(NS(=O)(=O)c2ccc(NC(=O)c3ccc(C(C)=O)cc3)cc2)nc(OC)n1,-13%,0%,-11,-10%,/
COc1ccc(CCNC(=O)c2cc3c(=O)n4ccccc4nc3n(Cc3ccco3)c2=N)cc1OC,/,-6%,?,/,2.2µM*
O=C(N/N=C/c1sc(N2CCOCC2)nc1-c1ccccc1)c1ccccc1Cl,-5%,-16%,5,-20%,8.9µM*
COc1cccc(NC(=O)Nc2cc(Cl)ccc2C)c1,i,-20%,-60*,-25%,-6%
CN1CCN(c2ncc3nc(-c4cc(F)cc(F)c4)c(=O)n(CCC#N)c3n2)CC1,/,-24%,/,/,/
COc1cc2c(cc1NC(=O)Nc1ccc(F)cc1)oc1ccccc12,-21%,-5%,-66*,-18%,?
Cc1cccc(N(CC(=O)N(C)Cc2ccccc2)S(=O)(=O)c2ccccc2)c1C,-18%,-5%,-63*,-9%,/
COC(=O)[C@]1(C#N)[C@H](C)C(=O)N(Cc2ccccc2)[C@@H]1/C=C/c1ccccc1,/,/,-10,/,/
Cc1cccc(-n2nc([N+](=O)[O-])c(=NC3CCN(Cc4ccccc4)CC3)n2O)c1,/,-22%,-64*,/,8.9µM*
CN1CCN(C(c2ccc(F)cc2)c2ccc3cccnc3c2O)CC1 (stereo unspecified),/,-4%,/,/,10%
O=c1[nH]c2ccccc2n1C1CCN(C(CCc2ccccc2)c2nnnn2C2CCCCC2)CC1 (stereo unspecified),?,28µM*,-91*,?,/
CSc1cccc(Nc2cc(C(=O)NCCCN(Cc3ccccc3)C(C)C)c3ccccc3n2)c1,?,?,-104*,-25%,/
O=C(c1cc2nc(-c3ccccc3)cc(C(F)(F)F)n2n1)N1CCN2CCCC2C1 (stereo unspecified),-14%,-23%,-36,-21%,8.9µM*
CCn1c2ccccc2c2cc(CN3CCN(Cc4ccc(Cl)cc4)CC3)ccc21,-30%,-26%,8,-28%,/
O=C(Nc1cccnc1)C12CC3CC(CC(C3)C1)C2,1%,-18%,-64*,2%,21%
COc1ccc(-c2nn(-c3ccccc3)cc2/C=N/O)cc1,/,14µM*,32,/,-5%
CCOC(=O)c1cccn1C1C(=O)N(Cc2ccc(OC)cc2)c2ccccc21 (stereo unspecified),/,/,-27,/,/
CCc1ccc(S(=O)(=O)N2CCN(c3ccc(Cl)c(Cl)c3)CC2)cc1,-13%,-23%,-14,-9%,/
COc1cc2c(cc1NC(=O)/C=C/c1ccccc1)oc1ccccc12,-5%,/,-64*,-11%,7.1µM*
O=C(Nc1ccc([N+](=O)[O-])c(NC(=O)C2CCCO2)c1)C1CCCO1 (stereo unspecified),-11%,15%,-17,-13%,-2%
SMILES,Vaccinia mCherry,FMDV antiviral,HCMV inh,Vaccinia Venus,HCV inhibitor
COc1ccc(OC)c(NC(=O)CN(C)S(=O)(=O)c2ccc(C(=O)N3CCOCC3)s2)c1,1%,-21%,-5,-4%,/
COCc1c(C(=O)N2CC3CCC2C3)cnn1-c1nccc(-c2ccccc2OC)n1 (stereo unspecified),-20%,31%,/,-9%,/
COc1ccc(Cn2cnc3cnc(-c4cc(OC)c(OC)c(OC)c4)cc32)cc1OC,/,/,39,/,/
CCOc1ccc(OCC)c(NC(=O)c2cnc3c(-c4ccccc4)c(C)nn3c2C)c1,-15%,-27%,-2,-15%,/
CCOc1cc(/C=N/Nc2cccc(C(=O)O)c2)ccc1OC(=O)c1ccccc1,-12%,4µM*,64,-7%,2%
C=CS(=O)(=O)N(Cc1ccccc1Br)[C@H](CO)Cc1ccccc1,?,?,-21,1.1µM*,-21%
CCOC(=O)C1CCCN(C(=S)Nc2ccc(OC)cc2)C1 (stereo unspecified),/,-1%,-67*,/,5%
Cc1cc(Nc2ccccc2)nc(-c2ccccc2O)n1,/,9%,-5,?,0.63µM*
C=CCc1cccc(/C=N/NC(=O)CNc2cccc3ccccc23)c1O,?,-14%,-23,-27%,?
CCCOC(=O)c1ccc(NC(=O)COC(=O)C2CCN(c3ccc(C(F)(F)F)cn3)CC2)cc1,/,22%,62,/,19%
Cc1nnc(-c2ccc(N3CCOCC3)c([N+](=O)[O-])c2)o1,/,19%,/,/,-7%
COc1cc([N+](=O)[O-])cc(/C=N/NC(=O)C(C)Nc2cccc(C)c2)c1O (stereo unspecified),-23%,-19%,-38,-10%,0%
CCCCc1nc2ccccc2c(=O)n1-c1ccc(Cl)cc1[N+](=O)[O-],/,-3%,-62*,/,13%
Cc1ccc(C(Nc2ccccn2)c2ccc3cccnc3c2O)cc1 (stereo unspecified),11µM*,-9%,-64*,?,/
CCOC(=O)C1(Cc2ccccc2C)CCCN(C(=O)c2ccnn2C)C1 (stereo unspecified),-9%,22%,15,-8%,8%
CCCC(=O)NC(c1ccc(N(C)C)cc1)c1c(O)ccc2ccccc12 (stereo unspecified),i,13%,42,-16%,2%
C=CCc1cccc(/C=N/NC(=O)C[n+]2ccccc2)c1O,/,-10%,/,/,-12%
CC(C)C[C@H]1CNC(=S)N1CC1CCCN1C[C@H](Cc1ccc(O)cc1)N1C[C@H](Cc2ccccc2)N(CC2CCCCC2)C1=S (stereo partly specified),?,-9%,-62*,-24%,11µM*
CCCSP1(=S)NCCCO1 (stereo unspecified),/,-8%,-101*,-14%,11%
O=C(NNC(=O)C12CC3CC(CC(C3)C1)C2)c1ccccn1,10µM*,?,-107*,?,?
COc1ccc(/C=N/N2C(=O)CSC2=S)cc1,i,/,21,-3%,16%
O=C(CSc1nc2ccccc2c(=O)[nH]1)N1CCN(S(=O)(=O)c2ccccc2)CC1,/,-16%,45,/,-2%
N=c1c[n+](CC23CC4CC(CC(C4)C2)C3)[n-]o1,/,-12%,-75*,-11%,6%
Oc1c(C(Nc2nccs2)c2ccc(C(F)(F)F)cc2)ccc2cccnc12 (stereo unspecified),7.1µM*,?,0,?,?
CC1(c2ccc3ccccc3c2)NC(=O)N(CC(=O)N2CCN(Cc3ccc(C#N)cc3)CC2)C1=O (stereo unspecified),?,?,/,?,1.3µM*

# Source: PubChem BioAssay (National Center for Advancing Translational Sciences (NCATS))
